The text below walks through data of PubChem BioAssay (EPA / NIEHS).

The source made the active and inactive calls. Rule for the calls: active = hit-call score of the fitted dose curve at least 0.9, where 1 is the maximum; inactive = score below 0.9.

Read-out in assay [1]: Human Leukocyte Antigen - DR isotype (HLADR), HLA-DRA (gene 3122)
The experiment in a line: BSK_BE3C_HLADR: BioMAP Diversity Plus: BE3C Assay for Human Leukocyte Antigen - DR isotype (HLADR) Biomarker Activity (AID 2283032). The note with it: primary human bronchial epithelial cells; actives raise or lower the signal. An outline of the steps: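 Cell-surface HLA-DR ELISA readout at 24 h after dosing in the BE3C primary human lung bronchial epithelial system; gain or loss of signal against DMSO, with parallel sulforhodamine B staining of total protein for overt cytotoxicity.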

Read-out in assay [2]: Vascular cell adhesion molecule 1 (VCAM1), VCAM1 (gene 7412)
The experiment in a line: BSK_4H_VCAM1: BioMAP Diversity Plus: 4H Assay for Vascular cell adhesion molecule 1 (VCAM1) Biomarker Activity (AID 2283033).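 Note: cell-surface VCAM-1 protein measured by ELISA.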 Conditions: primary human endothelial cells (HUVEC); actives raise or lower the signal. The procedure, abridged:
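VCAM-1 ELISA read 24 h after chemical dosing of HUVEC in the BioMAP 4H system, with gain or loss of signal fitted relative to DMSO. Parallel SRB staining (560 nm) checked overt cytotoxicity.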

Read-out in assay [3]: Interferon-gamma inducible Protein 10 (IP10), CXCL10 (gene 3627)
The experiment in a line: BSK_BE3C_IP10: BioMAP Diversity Plus: BE3C Assay for Interferon-gamma inducible Protein 10 (IP10) Biomarker Activity (AID 2283034). The note with it: primary human bronchial epithelial cells; actives raise or lower the signal. An outline of the steps:
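IP-10 quantified by ELISA in human primary bronchial epithelial cell cultures at 24 hours post-dosing. Gain or loss of signal fitted relative to DMSO; parallel SRB staining assessed overt cytotoxicity.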

Read-out in assay [4]: Monokine induced gamma interferon (MIG), CXCL9 (gene 4283)
Briefly: BSK_BE3C_MIG: BioMAP Diversity Plus: BE3C Assay for Monokine induced gamma interferon (MIG) Biomarker Activity (AID 2283035). Conditions: primary human bronchial epithelial cells; actives raise or lower the signal. An outline of the steps:
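Dose cells (human primary bronchial epithelial), incubate 24 h, quantify MIG by ELISA, then fit concentration–response in both directions relative to DMSO control.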

Read-out in assay [5]: Transforming growth factor beta 1 (TGFb1), TGFB1 (gene 7040)
The experiment in a line: BSK_BE3C_TGFb1: BioMAP Diversity Plus: BE3C Assay for Transforming growth factor beta 1 (TGFb1) Biomarker Activity (AID 2283036;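 note: TGF-b1 protein level measured by ELISA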). The note with it: primary human bronchial epithelial cells; actives raise or lower the signal. The procedure, abridged: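 ELISA readout of TGF-b1 from human lung bronchial epithelial primary cells, taken 24 h post-treatment. Gain or loss of signal fitted relative to DMSO baseline, with parallel SRB staining for overt cytotoxicity.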

Read-out in assay [6]: urokinase plasminogen activator (uPA), PLAU (gene 5328)
Briefly: BSK_BE3C_uPA: BioMAP Diversity Plus: BE3C Assay for urokinase plasminogen activator (uPA) Biomarker Activity (AID 2283038).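 For outcome: uPA protein level quantified by ELISA in cell cultures; uPA read one day after compound addition.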 Conditions: primary human bronchial epithelial cells; actives raise or lower the signal. An outline of the steps:
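ELISA read-out of uPA in human lung primary bronchial epithelial cultures, 24 h post-dosing. Gain or loss of signal fitted bidirectionally relative to DMSO baseline; cytotoxicity checked in parallel cultures via SRB total protein stain.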

Read-out in assay [7]: Interleukin-6 (IL6), IL6 (gene 3569)
Briefly: BSK_CASM3C_IL6: BioMAP Diversity Plus: CASM3C Assay for Interleukin-6 (IL6) Biomarker Activity for (AID 2283040). Conditions: primary human coronary artery smooth muscle cells; actives raise or lower the signal.

Read-out in assay [8]: Tissue plasminogen activator (tPA), PLAT (gene 5327)
The experiment in a line: BSK_BE3C_tPA: BioMAP Diversity Plus: BE3C Assay for Tissue plasminogen activator (tPA) Biomarker Activity (AID 2283041).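 Note: tPA level quantified by ELISA one day after compound addition.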 Conditions: primary human bronchial epithelial cells; actives raise or lower the signal. An outline of the steps: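 tPA measured by ELISA 24 h after dosing human primary bronchial epithelial cells (BE3C system). Changes in either direction were fitted against DMSO. Parallel cultures were stained with SRB to flag overt cytotoxicity.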

Read-out in assay [9]: Interleukin-8 (IL8), CXCL8 (gene 3576)
The experiment in a line: BSK_CASM3C_IL8: BioMAP Diversity Plus: CASM3C Assay for Interleukin-8 (IL8) Biomarker Activity (AID 2283042).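 Note: IL-8 protein level quantified by ELISA.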 Conditions: primary human coronary artery smooth muscle cells; actives raise or lower the signal.

Read-out in assay [10]: Human Leukocyte Antigen - DR isotype (HLADR), HLA-DRA (gene 3122)
The experiment in a line: BSK_CASM3C_HLADR: BioMAP Diversity Plus: CASM3C Assay for Human Leukocyte Antigen - DR isotype (HLADR) Biomarker Activity (AID 2283043).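 Note: cell-surface HLA-DR protein level quantified by ELISA.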 The note with it: primary human coronary artery smooth muscle cells; actives raise or lower the signal.

Read-out in assay [11]: Macrophage colony-stimulating factor (MCSF), CSF1 (gene 1435)
The experiment in a line: BSK_CASM3C_MCSF: BioMAP Diversity Plus: CASM3C Assay for Macrophage colony-stimulating factor (MCSF) Biomarker Activity (AID 2283044).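 Note: M-CSF protein amount quantified by ELISA after 24 h exposure.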 Conditions: primary human coronary artery smooth muscle cells; actives raise or lower the signal.

Read-out in assay [12]: Low-density lipoprotein receptor (LDLR), LDLR (gene 3949)
The experiment in a line: BSK_CASM3C_LDLR: BioMAP Diversity Plus: CASM3C Assay for Low-density lipoprotein receptor (LDLR) Biomarker Activity (AID 2283045).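 Note: LDLR protein level on the cell surface quantified by ELISA.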 The note with it: primary human coronary artery smooth muscle cells; actives raise or lower the signal.

Read-out in assay [13]: Monocyte Chemoattractant Protein-1 (MCP1), CCL2 (gene 6347)
Briefly: BSK_CASM3C_MCP1: BioMAP Diversity Plus: CASM3C Assay for Monocyte Chemoattractant Protein-1 (MCP1) Biomarker Activity (AID 2283046).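 Note: MCP-1 level quantified by ELISA 24 h after dosing.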 Conditions: primary human coronary artery smooth muscle cells; actives raise or lower the signal.

Assay [14] is described as follows: BSK_CASM3C_Proliferation: Cell Proliferation Assessment in the BioMAP Diversity Plus: CASM3C Assay (AID 2283047).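 Note: sulforhodamine B total protein stain as relative cell number at 560 nm; sub-confluent cells exposed 48 h before staining; fitted both ways against DMSO so gain or loss of cell number.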 The note with it: primary human coronary artery smooth muscle cells.
Read-out in assay [15]: Monokine induced gamma interferon (MIG), CXCL9 (gene 4283)
Briefly: BSK_CASM3C_MIG: BioMAP Diversity Plus: CASM3C Assay for Monokine induced gamma interferon (MIG) Biomarker Activity (AID 2283048).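 Note: MIG protein level measured by ELISA.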 Conditions: primary human coronary artery smooth muscle cells; actives raise or lower the signal.

Read-out in assay [16]: serum amyloid A (SAA), SAA1 (gene 6288)
Briefly: BSK_CASM3C_SAA: BioMAP Diversity Plus: CASM3C Assay for serum amyloid A (SAA) Biomarker Activity (AID 2283049).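 Note: SAA protein level quantified by ELISA.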 The note with it: primary human coronary artery smooth muscle cells; actives raise or lower the signal.

Assay [17] in a line: BSK_CASM3C_SRB: Viability Assessment in the BioMAP Diversity Plus: CASM3C Assay (AID 2283050).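 Note: total protein by SRB staining as cytotoxicity measure in parallel cultures.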 Conditions: primary human coronary artery smooth muscle cells.
Read-out in assay [18]: Thrombomodulin, THBD (gene 7056)
The experiment in a line: BSK_CASM3C_Thrombomodulin: BioMAP Diversity Plus: CASM3C Assay for Thrombomodulin Biomarker Activity (AID 2283051).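 Note: thrombomodulin protein level measured by ELISA 24 h after dosing.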 The note with it: primary human coronary artery smooth muscle cells; actives raise or lower the signal.

Read-out in assay [19]: Urokinase-type plasminogen activator receptor (uPAR), PLAUR (gene 5329)
Briefly: BSK_BE3C_uPAR: BioMAP Diversity Plus: BE3C Assay for Urokinase-type plasminogen activator receptor (uPAR) Biomarker Activity (AID 2283039).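 Note: cells exposed to compound for one day before measurement.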 The note with it: primary human bronchial epithelial cells; actives raise or lower the signal. An outline of the steps:
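uPAR levels were measured by ELISA after 24 h compound treatment of primary human bronchial epithelial cells, fitted in both directions relative to DMSO. Parallel SRB staining served as the cytotoxicity read-out.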

Turning to `CC(C)=CCCC(C)=CC=O`, the outcome in assay [1], in assay [2], in [3], in [4], in [5] and in assay [6] was inactive. Further, the outcome in assay [7], in [8], in assay [9], in assay [10], in assay [11] and in assay [12] was inactive. The outcome in [13], in assay [14], in assay [15], in [16], in [17] and in assay [18] was inactive.

For the compound `Cc1ccc(N)cc1O`, the outcome in [1], in assay [2], in assay [3], in [4], in [5] and in assay [6] was inactive. Besides, the result in assay [7], in assay [8], in assay [9], in assay [10], in [11] and in [12] was inactive. In addition, the result in [13], in assay [14], in assay [15], in assay [16] and in [17] was inactive. Also, the AC50 (in general, the midpoint of the concentration-response curve, whichever way the signal moves) in assay [18] is 11.2 µM (active).

Take `Cc1ccc(C)c(O)c1`: the outcome in assay [1], in assay [2], in assay [3], in [4], in assay [5] and in assay [6] was inactive. The result in assay [19], in [7], in assay [8], in assay [9], in assay [10] and in assay [11] was inactive. Moreover, the outcome in assay [12], in [13], in [14], in assay [15], in assay [16] and in [17] was inactive. Besides, in [18], the result was inactive.

Consider `CCOC(=O)c1ccc(C2CCC(NC[C@H](O)COc3ccc(O)c(NS(C)(=O)=O)c3)CC2)cc1` (stereo partly drawn), for which the result in assay [1], in assay [2], in [3], in [4], in [5] and in [19] was inactive. For the same compound, the result in [7], in assay [8], in [9], in [13], in [15] and in assay [16] was inactive. Further, the AC50 in [6] is 14.9 µM (active); in assay [10], 30.8 µM (active); in [11], 24.2 µM (active); in assay [12] it was 11.2 µM (active); in assay [14], 26.9 µM (active); in [17] it was 15.7 µM (active). The AC50 in assay [18] is 18.7 µM (active).

`CC(C)=CCC/C(C)=C\CO`: the outcome in assay [1], in assay [2], in assay [3], in assay [4], in [5] and in assay [6] was inactive. For the same compound, the outcome in assay [7], in assay [8], in [9], in assay [10], in assay [11] and in assay [12] was inactive. For the same compound, the result in [13], in assay [14], in assay [15], in [16], in assay [17] and in assay [18] was inactive.

In the case of `CC1(C)C(=O)N(Br)C(=O)N1Br`, the outcome in assay [1], in assay [2], in assay [3], in assay [4], in assay [5] and in [6] was inactive. Besides, the result in assay [7], in assay [8], in assay [9], in assay [10], in [11] and in assay [12] was inactive. The outcome in assay [13], in [14], in [15], in assay [16], in [17] and in [18] was inactive.

Regarding `O=C(NS(=O)(=O)/C=C/c1ccccc1)c1ccc(F)cc1Cl`, the AC50 in assay [1] was 6.15 µM (active); in assay [14], 6.8 µM (active). Also, the result in [2], in [3], in assay [4], in [5], in assay [6] and in assay [7] was inactive. The outcome in assay [8], in assay [9], in assay [10], in assay [11], in assay [12] and in [13] was inactive. Further, the outcome in [15], in assay [16], in assay [17] and in assay [18] was inactive.
